Structures are written as SMILES. Screen size: about 62,000 compounds; about 120 (0.19%) were called active. The sample holds actives, similar compounds and a random draw of the others, so the mix is not that of the screen. A number with no mark means an inactive call. No stated cut-off is given here; in the data, active means inhibition above about 20% (passing the limit was not always enough); inactive means the rest.

In this experiment the target is Coagulation factor XI (Homo sapiens) (UniProt P03951). As to the kind of experiment: human factor XIa inhibition by mixtures – biochemical, 10-compound mixtures, primary screen (AID 680).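 Further: each value is inhibition by a whole ten-compound pool holding the compound; 0% = enzyme with no mixture and 100% = wells lacking enzyme.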 Particulars: purified FXIa, fluorogenic substrate, pooled mixtures; at 5 µM; hits give high values.
Sequence of Coagulation factor XI (Homo sapiens) (P03951 19-387 limits assumed): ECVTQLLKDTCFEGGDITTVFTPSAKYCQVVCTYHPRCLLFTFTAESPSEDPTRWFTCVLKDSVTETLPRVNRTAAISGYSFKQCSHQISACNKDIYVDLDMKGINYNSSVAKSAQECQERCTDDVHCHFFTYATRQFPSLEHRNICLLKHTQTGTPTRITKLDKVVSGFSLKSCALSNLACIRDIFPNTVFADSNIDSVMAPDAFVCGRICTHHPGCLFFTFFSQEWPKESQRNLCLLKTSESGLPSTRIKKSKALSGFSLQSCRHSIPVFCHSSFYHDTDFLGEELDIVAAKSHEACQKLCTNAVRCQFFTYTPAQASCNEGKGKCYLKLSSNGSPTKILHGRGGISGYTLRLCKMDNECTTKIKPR
Sequence of Coagulation factor XI (Homo sapiens) (P03951 388-625 limits assumed): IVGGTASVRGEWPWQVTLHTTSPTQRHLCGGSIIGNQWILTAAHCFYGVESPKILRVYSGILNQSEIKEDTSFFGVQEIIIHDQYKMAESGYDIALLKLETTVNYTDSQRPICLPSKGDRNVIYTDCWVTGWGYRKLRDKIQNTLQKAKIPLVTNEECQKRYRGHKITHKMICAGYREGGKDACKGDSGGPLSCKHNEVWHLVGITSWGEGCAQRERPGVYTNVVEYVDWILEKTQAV
Turning to `COc1ccc2c(CC(=O)Nc3nnc(C4CC4)s3)coc2c1`, the inhibition – broadly, the change of the read-out against control, counted positive when it falls – was 4.86%.

For `Cc1cc(C(=O)N2CCN(c3ccccn3)CC2)c(C)o1`, the inhibition was 8.12%.

With `CCN(CC)CCCNC(=O)c1cc(-c2cccc(Cl)c2)on1`, the inhibition was 5.02%.

Regarding `CC1CCN(c2nc3c(c(=O)[nH]c(=O)n3C)n2CCCc2ccccc2)CC1`, the inhibition is -1.49%.

On to `COc1ccc(CCNS(=O)(=O)c2ccc(C(=O)NCc3ccco3)cc2)cc1OC`, for which the inhibition is 2.31%.

Regarding `COc1cccc2c(C)c(C(=O)O)[nH]c12`, the inhibition was -18%.

As for `Cn1c(NC(=O)c2ccco2)c(-c2ccccc2Cl)c(=O)c2ccccc21`, the inhibition is 7.49%.

For `O=C(CSC1=Nc2ccccc2C2=NC(c3ccccc3)C(=O)N12)NCC1CCCO1` (centres undefined), the inhibition was 2.26%.

In the case of `COc1ccc(CSc2nc(N3CCOCC3)c3c(c2C#N)CC(C)(C)OC3)cc1`, the inhibition was -0.245%.

Consider `NC(=O)COc1ccc2c3c(c(=O)oc2c1)CCCCC3`, for which the inhibition was -3.05%.

In the case of `CCC(=O)c1cc2c(cc1NC(=O)c1cccs1)OCCO2`, the inhibition was 1.74%.

In the case of `CCOC(=O)c1ccc(-n2c(C)nc3c(cnn3-c3ccccc3C)c2=O)cc1`, the inhibition was -0.685%.

Consider `N#CCCn1ncc2ccccc21`, for which the inhibition was -0.96%.

In the case of `CC(C)(C)c1ccc(C(=O)NCCC(=O)NCc2ccco2)cc1`, the inhibition is 3.48%.

With `Cc1ccc(S(=O)(=O)C(C#N)c2nc3ccccc3nc2N2CCCC2)cc1C` (centres undefined), the inhibition was -0.215%.

As to `Cc1cnc(C(=O)OCC(=O)Nc2ccc(Cl)cc2Cl)cn1`, the inhibition is 6%.

For `CN(C(=O)c1ccno1)c1nnc(-c2cccnc2)s1`, the inhibition was 0.72%.

Regarding `Cc1c2cn[nH]c(=O)c2c(C)n1Cc1ccc(F)cc1`, the inhibition is 3.31%.

For the molecule `CCOC(=O)C(CC)Sc1ncnc2c1nnn2-c1ccc(F)cc1` (centres undefined), the inhibition is 14%.

Regarding `COc1ccc(CN2C(=O)CN=C2Nc2ccc(C)cc2C)cc1`, the inhibition was 9.03%.

Take `CCOc1ccc(/C(O)=C2/C(=O)C(=O)N(Cc3cccnc3)C2c2ccc(N(C)C)cc2)c(C)c1` (centres undefined): the inhibition was -2.04%.

For the molecule `C=C(C)COc1ccc(-c2n[nH]c(C)c2-c2ccccc2)c(O)c1`, the inhibition is 6.11%.

Consider `Cc1nonc1OCCn1nnnc1N`, for which the inhibition was -1.41%.

In the case of `O=C(CSc1nnc(-c2cccs2)n1-c1ccccc1)N1CCN(C(=O)c2ccco2)CC1`, the inhibition is -14.5%.

In the case of `O=C(CN1CCN(c2ccccc2F)CC1)c1ccc2c(c1)OCO2`, the inhibition is 4.78%.

In the case of `O=C(CSc1nnc2scc(-c3ccc(F)cc3)n12)NCc1ccco1`, the inhibition is 2.54%.

Take `CC1(C)Oc2ccc(C(=O)N3CCOCC3)cc2N(CC(=O)Nc2ccccc2)C1=O`: the inhibition is 7.31%.

Take `CC(C)CNC(=O)c1cc(-c2ccc(Br)cc2)on1`: the inhibition is 5.53%.

Take `CCOC(=O)N1CCN(C(=O)CSc2nnc(-c3c[nH]c4ccccc34)n2CCOC)CC1`: the inhibition is 6.18%.

In the case of `CC(C)(C)Oc1ncc(Br)c(OC(C)(C)C)n1`, the inhibition is -2.49%.

In the case of `COC(=O)CCNc1ccc2c(c1)OCCO2`, the inhibition was -1.79%.

In the case of `CCOC(=O)C1=C(C)NC(C)=C(C(=O)OCC)C1C1=COCCO1`, the inhibition is -9.31%.

Turning to `CCC(=NC1CC(C)(C)NC(C)(C)C1)C1=C(O)CC(C)(C)CC1=O`, the inhibition is -8.62%.

In the case of `COc1ccc(S(=O)(=O)N2CCCC(C(=O)N3CCN(C)CC3)C2)cc1C` (centres undefined), the inhibition is 8.05%.

With `CCC(CC)C(=O)Nc1cc(C(=O)OC)cc(C(=O)OC)c1`, the inhibition is -1.44%.

Consider `COC(=O)c1cc(NC2c3ccccc3C(=O)N2c2ccc(Cl)cn2)cc(C(=O)OC)c1` (centres undefined), for which the inhibition is 3.54%.

As to `COc1cccc(-n2cc3c(c2-c2ccccc2)c(=O)n(C)c(=O)n3C)c1`, the inhibition is 3.95%.

Turning to `O=C(c1cccc2ccccc12)N1CCN(c2ccccc2F)CC1`, the inhibition was -1.32%.

For the molecule `Cc1ccc2nc(NCCCNC(=O)c3cnccn3)c(C#N)cc2c1`, the inhibition is -0.515%.

Turning to `CN(C)CCNC(CC(=O)Nc1ccc(Cl)c(Cl)c1)C(=O)O` (centres undefined), the inhibition is 0.68%.

Take `COC(=O)[C@H](Cc1ccccc1)NC(=O)N1CC(C)OC(C)C1` (some centres undefined): the inhibition is -17.5%.

In the case of `C=CCn1c(SCc2nnc(-c3ccccc3)o2)nnc1C(O)c1ccccc1` (centres undefined), the inhibition was -17.4%.

For `CC1Cc2ccccc2N1C(=O)Cn1cnc2ccccc2c1=O` (centres undefined), the inhibition was 3.86%.

Turning to `CCOc1ccccc1NC(=O)Nc1cc(OC)ccc1OC`, the inhibition was 1.07%.

As to `COc1cccc(NC(=O)CN(C)S(=O)(=O)c2ccc(C)cc2)c1`, the inhibition was -2.5%.

For the molecule `Cn1c(SCC(=O)OC2CCCCC2)nnc1-c1ccc(S(=O)(=O)N2CCCC2)cc1`, the inhibition is -4.25%.

On to `O=C1CC2(CCCCC2)Oc2ccc(OCC(=O)N3CCOCC3)cc21`, for which the inhibition was 4.52%.

On to `O=C(NCc1ccc2c(c1)OCO2)c1cc2c(s1)CS(=O)(=O)C2`, for which the inhibition was 1.71%.

Take `N#CC(C(N)=O)=C1CCC2(CC1)OCCCCO2`: the inhibition was 4.44%.

Take `COc1cc2cc(CN(CCN3CCCC3)C(=O)Nc3ccccc3Cl)c(=O)[nH]c2cc1OC`: the inhibition is 2.35%.

Take `CCOC(=O)N1CCC(NC(=O)C(C)n2c3ccccc3c3cnn(C)c(=O)c32)CC1` (centres undefined): the inhibition is -52.1%.

On to `CCCc1[nH]nc2c1C(c1ccc(Br)s1)C(C#N)=C(N)O2` (centres undefined), for which the inhibition was 7.01%.

Take `O=C(CS(=O)(=O)c1cn(Cc2ccc(Cl)cc2)c2ccccc12)N1CCOCC1`: the inhibition was -16.2%.

In the case of `CCCCCCC(=O)N(O)C1CC(=O)N(c2ccccc2)C1=O` (centres undefined), the inhibition was 1.64%.

For `O=C(Nc1ccc(Cl)cn1)c1cnn2cccnc12`, the inhibition is 3.33%.

Regarding `OCCCNC(c1ccccc1)c1ccc(O)cc1` (centres undefined), the inhibition is 7.84%.

Regarding `COc1ccc(NC(=O)c2c(SC)nsc2SC)cc1`, the inhibition is 4.24%.

For the molecule `CN(C)S(=O)(=O)c1ccc(Oc2ccc(S(=O)(=O)N(C)C)cc2)cc1`, the inhibition is 7.21%.

`O=C(CC1(O)C(=O)N(CN2CCOCC2)c2ccccc21)c1ccccc1` (centres undefined): the inhibition was 4.51%.

`CN(CCCC(=O)Nc1nccs1)S(=O)(=O)c1ccc(Cl)cc1`: the inhibition is 2.62%.

For `c1ccc(COc2nsnc2N2CCOCC2)cc1`, the inhibition is 11.9%.

With `CN(Cc1ccccc1)Cc1ccccc1F`, the inhibition was 11%.

`CCOC(=O)Cn1c(CN(Cc2ccccc2)Cc2ccccc2)nc2c1c(=O)[nH]c(=O)n2C`: the inhibition is -7.29%.

For `CCOC(=O)c1c(-n2cnnn2)sc(C)c1C`, the inhibition was 13.6%.

In the case of `O=C(Nc1cccc(-c2nnc(-c3ccccc3)o2)c1)C1CCCO1` (centres undefined), the inhibition is -7.16%.

For the molecule `O=C(Nc1ccn(Cc2ccc(F)cc2)n1)c1ccncc1`, the inhibition was 1.2%.

`Brc1cccc(-c2nnc3n2CCC3)c1`: the inhibition is 2.48%.

Turning to `Cc1cccc(NC(=O)C2CCCN2S(=O)(=O)c2ccc(F)cc2)c1C` (centres undefined), the inhibition is 23.4% (active).

As for `Cc1cccc2c1N(CC(=O)OC(C)C)C(=O)C2=O`, the inhibition is 1.41%.

For `CC(C)c1ccc(NC(=O)NC2CCCCC2)cc1`, the inhibition was -11.2%.

Turning to `Cc1ccccc1Cn1c(=O)[nH]c2ccccc21`, the inhibition was 4.81%.

On to `COC(=O)C1=C(C)N(C)C(C)=C(C(=O)OC)C1c1cccc(Br)c1`, for which the inhibition was 4.43%.

For the molecule `CN(C)CCCNC(=O)c1ccc2[nH]c3ccccc3c2c1`, the inhibition is 3.52%.

For `CCOC(=O)c1cc2sccc2n1Cc1ccc(C#N)cc1`, the inhibition was 0.72%.

In the case of `CCOC(=O)Cn1c(=O)oc2cc(S(=O)(=O)NCC3CCCO3)ccc21` (centres undefined), the inhibition was 5.99%.

Take `COC(=O)CNS(=O)(=O)c1ccc(Cc2ccc(S(=O)(=O)NCC(=O)OC)cc2)cc1`: the inhibition is 13.4%.

As for `CCc1ccccc1N(CC(=O)NCCSCc1ccco1)S(C)(=O)=O`, the inhibition is -9.75%.

Consider `Fc1ccccc1OCCSc1nc2ccccc2o1`, for which the inhibition was 5.06%.

On to `Cc1cc(NS(=O)(=O)c2ccccc2)no1`, for which the inhibition is 7.83%.

Consider `CSc1ccc(S(=O)(=O)NCc2ccc(Cl)cc2)cc1`, for which the inhibition is 7.5%.

For the molecule `CCCc1nc(N)nc2c1C(=O)CC(C)(C)C2`, the inhibition was -0.555%.

For the molecule `COc1cccc2c(=O)n(CC(=O)N3CCCCCC3)ccc12`, the inhibition was -15.3%.

Consider `CC1CN(c2cc(=O)n(-c3cccc(Br)c3)c(=O)[nH]2)CC(C)O1` (centres undefined), for which the inhibition was 6.23%.

As to `Cc1nc2nc[nH]n2c(=O)c1NC(=O)c1cccc(OCC(C)C)c1`, the inhibition was 8.27%.

For the molecule `O=C(Nc1ccccc1)N(Cc1cccnc1)Cc1ccco1`, the inhibition was 9.03%.

For the molecule `COC(=O)c1ccc(CN(c2ccccc2OC)S(=O)(=O)c2cccs2)o1`, the inhibition was -7.66%.

`CCOC(=O)Nc1ccccc1N1C(=O)c2ccccc2C1=O`: the inhibition is 7.59%.

In the case of `O=c1c2ccccc2nnn1CSc1nc2sc3c(c2c(=O)n1CC1CCCO1)CCC3` (centres undefined), the inhibition was 0.04%.

Turning to `Cc1ccc(S(=O)(=O)N2CCC(C(=O)OCC(=O)N3CC(=O)Nc4ccccc43)CC2)cc1`, the inhibition was -8.9%.

On to `CCOC(=O)CSc1nnc(CNC(=O)Cc2ccccc2)n1-c1ccccc1OC`, for which the inhibition is 13.1%.

On to `Cc1cn(COC/C=C/c2ccccc2)c(=O)[nH]c1=O`, for which the inhibition is -1.04%.

`c1ccc2c(CNn3cnnc3)cccc2c1`: the inhibition is 7.96%.

In the case of `COC(=O)C1=C(C)NC2=C(C(=O)c3ccccc32)C1c1ccc(-c2ccc(C(=O)O)cc2)o1` (centres undefined), the inhibition is 8.48%.

On to `Cc1ccccc1-c1nc(CS(=O)(=O)CC(=O)N2CCc3ccccc3C2)c(C)o1`, for which the inhibition was 11.3%.

As for `COc1ccc(-c2nnc(SC(C)C#N)o2)cc1` (centres undefined), the inhibition is -13.7%.

Consider `O=C(c1ccccc1)c1ccc(OC(=O)N2CCCC2)cc1`, for which the inhibition is 5.6%.

In the case of `C=CCNC(=O)C12CC3CC(C1)CC(C(=O)NCC=C)(C3)C2`, the inhibition is 4.77%.

As to `CC12CN(Cc3ccccc3)CC(C)(CN(Cc3ccccc3)C1)C2=NO`, the inhibition was -5.8%.

Consider `CCNC(=O)CCc1nc(-c2ccc(C(C)(C)C)cc2)no1`, for which the inhibition was -1.14%.

`CCC(=O)c1ccc(OCC(O)CN2C(=O)NC(C)(C)C2=O)cc1` (centres undefined): the inhibition was 11.4%.

As to `CCOC(=O)N1CCC(Nc2c(NCCCN3CCN(c4ccc(OC)cc4)CC3)c(=O)c2=O)CC1`, the inhibition is 12.6%.

Take `CS(=O)(=O)N1CCCC(C(=O)N2CCOCC2)C1` (centres undefined): the inhibition is 6.58%.

On to `Cc1ccc2nc(-c3ccc(SCC(=O)Nc4cc(C)on4)nc3)[nH]c2c1`, for which the inhibition is -9.14%.

Take `CCn1cc(C(=O)NCC2CCCO2)c(=O)c2cc(S(=O)(=O)N3CCCCC3)ccc21` (centres undefined): the inhibition is 2.28%.

Consider `O=C(c1ccccc1)c1ccc2nc(N3CCCCC3)c3nncn3c2c1`, for which the inhibition was 5.07%.

With `CCc1c(C)n([O-])c2c([n+]1=O)CCCCC2`, the inhibition was 5.37%.

In the case of `O=C(CSc1nnc(-c2ccco2)o1)NCC(=O)c1ccccc1`, the inhibition is 10.1%.

As for `COc1ccccc1CNC(=O)CCCn1c(=O)c2ccccc2n(CC(=O)NC2CCCC2)c1=O`, the inhibition was 0.555%.

Consider `CCSC(C)CC1C/C(=N/O)c2c(C)noc2C1` (centres undefined), for which the inhibition is 0.87%.

For the origin of these results see PubChem BioAssay AID680 (PCMD, 2007).
